Measured values: PubChem BioAssay
Calls of active or inactive are those of the source. Rule as the data show it: active = inhibition above about 30%; inactive = the rest.

system: transactivating tegument protein VP16 (Human herpesvirus 1), Gal4-VP16 luciferase reporter; assay: repression of VP16-driven luciferase reporter – cell-based, luminescence, high throughput, counter-screen for SRC3 inhibitor project (AID 588794); settings: mammalian cells, at 3.6 µM, active compounds read high

Structure (SMILES) | inhibition
CCOc1ccc(-n2c(C)c(C(C)=O)c3cc(O)ccc32)cc1 | 51.2% (active)
CCc1nc(Cl)c(C#N)c2c1CCCC2 | 34.1% (active)
COc1cc2cncc(Cc3ccc(Cl)cc3)c2cc1OC | 40.7% (active)
COc1ccc(C(=O)N/N=C/c2cc(Br)ccc2O)cc1OC | 37.5% (active)
Cc1cc(C)nc(/N=C(\N)Nc2ccc(-c3ccccc3)cc2)n1 | 33.3% (active)
O=C1CC(c2ccc3c(c2)OCO3)Sc2nc3ccccc3n21 (stereo not given) | -34.8% (inactive)
COc1cc(Cl)cc(/C=N\NC(=O)c2ccc3c(c2)OCO3)c1O | 33.3% (active)
O=C(NNC1=Nc2cccc3cccc1c23)c1ccccc1Br | 22.2% (inactive)
O=C(Nc1ccc(Cn2cccn2)cc1)c1ccc(COc2cccc(Br)c2)cc1 | 42.6% (active)
Cc1cn([C@@H](CCCCNC(=O)OC(C)(C)C)C(=O)NCCCCCCCCCCC(=O)N2CCN(C(=O)OC(C)(C)C)CC2)nn1 | 25.6% (inactive)
O=C(Nc1ccc(N2CCN(C(=O)c3ccc(Cl)cc3)CC2)cc1)c1ccc2c(c1)OCCO2 | 42% (active)
Cc1ccc2nc(-c3ccncc3)c(NC3CCCC3)n2c1 | 29.2% (inactive)
O=C(NCc1ccc(Cl)cc1)c1csc(-c2cccnc2)n1 | 16.3% (inactive)
COc1ccc(-n2cnc3c(sc4nccc(N(C)C)c43)c2=O)cc1 | 22.4% (inactive)
O=C(N/N=C/c1sc(N2CCOCC2)nc1-c1ccccc1)c1cccc(S(=O)(=O)N2CCCC2)c1 | 67% (active)
Oc1ccc(-c2n[nH]c(=S)n2-c2ccc3c(c2)OCCO3)c(O)c1 | 34% (active)
Nc1nc(CCl)nc(Nc2cccc3ccccc23)n1 | 15.4% (inactive)
N#Cc1c2ccc(O)cc2n2ccccc12 | 21.9% (inactive)
Nc1ccn([C@@H]2O[C@H](CO)[C@@H](O)C2O)c(=O)n1 (stereo not given in full) | 30.9% (active)
CC(C)CC(=O)/C(=C\c1ccc(Cl)cc1Cl)n1cncn1 | 48.8% (active)

Structure (SMILES) | inhibition
CN(C)/C=C/C(=O)c1ccc2noc(-c3ccccc3)c2c1 | 28.1% (inactive)
Cc1nc2c(-c3ccc(Cl)cc3)c(C)[nH]n2c(=O)c1Cc1ccccc1 | 29.3% (inactive)
Cc1nc(N2CCC(C(N)=O)CC2)c2c(-c3cccs3)csc2n1 | 25.8% (inactive)
COc1ccc(-c2csc3ncnc(NCCCO)c23)cc1 | 46.3% (active)
CC(C)(C)c1cc(C(=O)N/N=C/c2ccc(O)cc2)n(-c2ccccc2)n1 | 14% (inactive)
COc1ccc(-c2cn[nH]c2-c2ccc(OC)cc2)cc1 | 34.7% (active)
C[n+]1c2n(c3ccccc31)N=C(c1ccccc1)CS2 | 37.2% (active)
CCOc1cc(Br)cc(/C=N/NC(=O)c2cccnc2)c1O | 44.3% (active)
O=C(N/N=C/c1c(O)ccc2ccccc12)c1cccc(C(F)(F)F)c1 | 78.6% (active)
COc1cc(/C=C2\SC(N)=NC2=O)cc(OC)c1 | 27.3% (inactive)
CCCCOC(=O)c1[nH]c2c(c1C)C(=O)CC(c1cc(OC)c(OC)c(OC)c1)C2 (stereo not given) | 28% (inactive)
COc1ccc2[nH]c(=O)c(CN(CCN3CCCC3)C(=O)Nc3ccccc3Cl)cc2c1 | 20.4% (inactive)
COc1ccc(CN(C)C(=O)c2ccc(OCC(=O)Nc3cccc(C(F)(F)F)c3)c(OC)c2)cc1 | 24.7% (inactive)
O=C(NC1CCCCCCC1)C1c2ccccc2C(=O)N1Cc1cccs1 (stereo not given) | 14.6% (inactive)
Cc1c2ccncc2cc2c1[nH]c1ccccc12 | 33.5% (active)
COc1ccc(-c2cnc(N)nc2-c2ccc(OC)cc2O)cc1 | 13.7% (inactive)
O=[N+]([O-])c1ccc(O)c(/C=N/Nc2ccccn2)c1 | 41.6% (active)
Cc1nc(N)c(CC(Br)CBr)c(Cl)n1 (stereo not given) | 35.4% (active)
O=C(N/N=C/c1cc([N+](=O)[O-])ccc1O)c1cccc(N2CCCC2=O)c1 | 14.3% (inactive)
OCCN1CCN(C(=S)c2ccc(-c3ccccc3)cc2)CC1 | 4.96% (inactive)
